Our source for the growth values is PubChem BioAssay (NCI).

Test systems include T-47D breast; BT-549 breast; MDA-MB-435 melanoma; SW-620 colon; MCF7 breast; HCT-116 colon; HCC-2998 colon; KM12 colon.
What all share (experiment): NCI-60 one-dose screen, 48 h (100 = growth as untreated, 0 = no growth, -100 = all killed)
What all share (conditions): 10 µM unless noted

Compounds without any hit were thinned out: in the full panel of roughly 83,000, 20% have a hit.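 Treatment: one concentration, 48 hours, 96-well format. Scoring: percent growth, with anything below 10 considered active.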 Values without a mark were called inactive. Calls of active or inactive are those of the source.

As to `O=C(O)CCC/C=C\C[C@H]1C=CC(=O)/C1=C/C[C@@H](O)CCc1cccc(C(F)(F)F)c1`, the growth with T-47D breast was 21.4%; in the test with BT-549 breast it was 5.1% (active); in the test with MDA-MB-435 melanoma, -53.5% (active); with SW-620 colon, -35.8% (active); with MCF7 breast, 11%; in the test with HCT-116 colon it was -66.4% (active). For the same compound, the growth with HCC-2998 colon is -84.4% (active); with KM12 colon, -47% (active).
Consider `CC(=O)CC(c1cccs1)c1c(-c2ccccc2)[nH]c2ccccc12` (stereo not given), for which the growth was 84.6% in the test on T-47D breast; 105% in the test on BT-549 breast; 98% with MDA-MB-435 melanoma; 90.4% with SW-620 colon; 92.2% with MCF7 breast; 89.9% in the test with HCT-116 colon. In addition, the growth with HCC-2998 colon was 97.8%; with KM12 colon, 94.3%.
Turning to `COc1ccn2c(C(C)=O)cc(C(=O)c3ccc4c(c3)Sc3ccccc3N4)c2c1`, the growth with T-47D breast was 57.4%; in the test with BT-549 breast, 55.6%; with MDA-MB-435 melanoma, -32.9% (active); in the test on SW-620 colon, 23.4%; in the test with MCF7 breast, 20.9%; in the test with HCT-116 colon, 1.38% (active). The growth in the test on HCC-2998 colon was 21.2%; with KM12 colon, 7.27% (active).
Regarding `CCCCNC(=O)Oc1ccc(/C(=C(\C)c2ccc(Cl)cc2)c2ccc(OCCN(CC)CC)cc2)cc1`, the growth with T-47D breast is 42.2%; in the test with BT-549 breast, 80.3%; in the test with MDA-MB-435 melanoma it was 66.4%; with SW-620 colon, 79.8%; in the test with MCF7 breast it was 30.1%; with HCT-116 colon, 51%. Further, the growth in the test on HCC-2998 colon is 80.6%; with KM12 colon it was 68.2%.
With `O=C(N/N=C/[C@H](O)[C@H](O)[C@H](O)CO)c1ccc(NC(=O)c2cccnc2)cc1`, the growth in the test with T-47D breast is 99.2%; in the test on BT-549 breast it was 102%; in the test on MDA-MB-435 melanoma, 103%; in the test on SW-620 colon, 103%; with MCF7 breast, 92%; in the test on HCT-116 colon, 105%. The growth with HCC-2998 colon is 110%; with KM12 colon, 103%.
As to `COc1ccc(-c2nc3sc(-c4ccccc4)cn3n2)cc1`, the growth in the test with T-47D breast was 34.6%; in the test on BT-549 breast, 73.3%; in the test with MDA-MB-435 melanoma, -8.6% (active); with SW-620 colon it was 35.1%; in the test with MCF7 breast, 25.1%; in the test on HCT-116 colon, 40%. For the same compound, the results for the growth with HCC-2998 colon and with KM12 colon were 77.3% and 29.5%, respectively.
Consider `CCOC(=O)NCCc1ccccc1`, for which the growth with T-47D breast is 106%; with BT-549 breast it was 108%; in the test with MDA-MB-435 melanoma, 108%; in the test with SW-620 colon it was 99.2%; in the test with MCF7 breast, 99.1%; with HCT-116 colon, 108%. The growth with HCC-2998 colon was 90.3%; in the test with KM12 colon, 108%.
As to `O=c1c2cc(F)ccc2sc2c(NCCN3CCOCC3)nc3ccccc3c12`, the growth is 84.9% in the test with T-47D breast; 82.3% in the test with BT-549 breast; 61.2% in the test with MDA-MB-435 melanoma; 42.4% in the test on SW-620 colon; 76.9% with MCF7 breast; 46.9% in the test on HCT-116 colon. Also, the results for the growth in the test on HCC-2998 colon and with KM12 colon were 59% and 26%, respectively.
In the case of `O=C(Nc1nc2ccc(F)cc2s1)c1cccnc1Nc1ccc(Cl)cc1Cl`, the growth is 0.802% (active) in the test on T-47D breast; -9.44% (active) in the test with BT-549 breast; 26.3% in the test with MDA-MB-435 melanoma; 20.2% in the test with SW-620 colon; 13% with MCF7 breast; 11% in the test on HCT-116 colon. Also, the growth in the test with HCC-2998 colon is 8.35% (active); in the test with KM12 colon, 9.49% (active).
Turning to `COc1ccc(/C=C(/C#N)n2nnc3cccc(F)c32)cc1`, the growth is 9.54% (active) in the test with T-47D breast; 20.3% in the test on BT-549 breast; -56.4% (active) with MDA-MB-435 melanoma; 11.9% in the test with SW-620 colon; 17.1% with MCF7 breast; 10.1% in the test with HCT-116 colon. For the same compound, the growth with HCC-2998 colon is 36%; with KM12 colon it was 5.54% (active).
Turning to `O=C(/C=C/c1sc(Cl)nc1Cl)c1ccccc1`, the growth with T-47D breast was 98.3%; with BT-549 breast it was 107%; with MDA-MB-435 melanoma, 99.4%; in the test on SW-620 colon it was 33%; in the test with MCF7 breast it was 32.8%; in the test with HCT-116 colon, 34%. For the same compound, the growth in the test with HCC-2998 colon is 49.3%; with KM12 colon, 85.7%.
For `C#Cc1cccc(NC(=O)c2ccc(NC(=O)C=C)cc2)c1`, the growth in the test on T-47D breast is 55.6% [8.25 µM]; with BT-549 breast, 77% [8.25 µM]; in the test with MDA-MB-435 melanoma, 65.5% [8.25 µM]; in the test with SW-620 colon it was 77.9% [8.25 µM]; with MCF7 breast it was 59% [8.25 µM]; in the test with HCT-116 colon it was 57.4% [8.25 µM]. The growth in the test on HCC-2998 colon was 101% [8.25 µM]; in the test on KM12 colon it was 96.7% [8.25 µM].
For the compound `COc1ccc(-c2nc(NN)c3c(C)nn(-c4ccc(F)cc4)c3n2)cc1`, the growth in the test with T-47D breast was 38.6%; in the test on BT-549 breast, 46.8%; in the test with MDA-MB-435 melanoma it was 0.816% (active); with SW-620 colon, 22.9%; with MCF7 breast, 26.2%; in the test with HCT-116 colon, 18.7%. The growth is 76.6% in the test on HCC-2998 colon and 29.1% in the test on KM12 colon.
As for `CCCCn1c(=O)c(-c2cc(-c3ccc(Cl)cc3)nc(-c3ccc(Cl)cc3)c2)cc2cc(C)ccc21`, the growth was 95.8% with T-47D breast; 103% with BT-549 breast; 104% with MDA-MB-435 melanoma; 99.6% in the test with SW-620 colon; 97.6% in the test with MCF7 breast; 99.8% in the test on HCT-116 colon. Besides, the growth is 105% in the test with HCC-2998 colon and 102% in the test on KM12 colon.
`Cc1nc(S(=O)(=O)c2ccccc2)c(S(=O)(=O)Cc2ccc([N+](=O)[O-])cc2)o1`: the growth in the test with T-47D breast was 77%; with BT-549 breast it was 87.7%; in the test with MDA-MB-435 melanoma, 101%; in the test on SW-620 colon, 90.9%; with MCF7 breast, 74.2%; in the test with HCT-116 colon, 86.6%. For the same compound, the values for the growth in the test on HCC-2998 colon and in the test with KM12 colon were 97.7% and 106%, respectively.
